Measured potencies and affinities stand elsewhere. Values without a mark were called inactive. Calls of active or inactive are those of the source.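 The calls were made as follows: active = falling luciferase signal whose fitted half-maximal concentration is at most twice the top tested dose; inconclusive = flat inhibition between 30 and 70% or a poor curve fit; inactive = the rest.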
experiment: off-target signal loss in HeLa-CEM21 co-culture – HeLa F-luc CTL cells, cherry-picked, counter-screen for HIV-1 Env fusion inhibitor project, dose response (AID 652040); settings: HeLa-F-luc CTL cells with CEM21, firefly luciferase counterscreen; series mostly up to 35 µM;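 also: 0% = median of neutral control wells and -100% = doxycycline 40 µg/mL wells; more negative values mean stronger loss of luciferase signal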

| SMILES | outcome | activity change, negative = inhibition |
| --- | --- | --- |
| O=C(NCCCc1nc2ccccc2[nH]1)c1ccco1 | inactive | – |
| CC1CCC(C(C)C)C(OC(=O)Cn2c(-c3ccc(Cl)cc3)[n+](C)c3ccccc32)C1 (stereo not given) | – | 55.5% [at 8 µM] |
| O=C(CC1C(=O)NCCN1Cc1cccc(F)c1)NC1CCCCC1 (stereo not given) | inactive | – |
| CCC12CN(S(=O)(=O)c3ccc(C)cc3)CC(CC)(CN(S(=O)(=O)c3ccc(C)cc3)C1)C2=O | inactive | – |
| COCc1[nH]nc2c1C(c1ccc(F)cc1)N(Cc1ccccc1)C2=O (stereo not given) | inactive | – |
| O=C(Nc1nc(-c2ccc3c(c2)OCO3)cs1)c1ccncc1 | inactive | – |
| C=C(C)CN(CC)c1nc(N)c2c(N)nc3c(c2c1C#N)CC(=O)N3C12CC3CC(CC(C3)C1)C2 | inactive | – |
| CCc1ccc(-c2nc(CN3CCC(C(=O)NCCc4ccc(OC)c(OC)c4)CC3)c(C)o2)cc1 | inactive | – |
| Cc1cc(C(=O)N2CCC(C(=O)O)CC2)c(C(F)(F)F)o1 | inactive | – |
| COC(=O)[C@]12CCCCC=C1N(Cc1ccco1)C(=O)[C@H](CC(=O)NCCc1ccccc1OC)C2 | inactive | – |
| Cc1cc(Cl)c(S(=O)(=O)N2CCSCC2)cc1OCC(=O)NC1CCCCC1 | inactive | – |
| Cc1ccc(C2CC(=O)c3cnc(N4CCc5ccccc5C4)nc3C2)cc1 (stereo not given) | inactive | – |
| c1ccc2c(c1)ncn2CCCCOc1ccc2c(c1)CCC2 | inactive | – |
| COc1ccc(CCCC(=O)NCCc2ccccc2)c(C)c1 | inactive | – |
| Cc1oc(-c2ccccc2F)nc1CN1CCC(C(=O)NCCC2=CCCCC2)CC1 | inactive | – |
| O=C(N/N=C/c1ccc(-n2ccnc2)cc1)c1cccs1 | inactive | – |
| COc1ccc(C)cc1NC(=O)CCNS(=O)(=O)c1ccc2c(c1)CC(C)N2C(C)=O (stereo not given) | inactive | – |
| C=CCN1C(=S)CC(c2ccccc2)=Nc2ccccc21 | inactive | – |
| CC(C)OCCCn1c(=S)[nH]c2ccc(N3CCOCC3)cc2c1=O | inactive | – |
| CCc1nc(N2CCCCC2)c2oc3ccccc3c2n1 | inactive | – |

| SMILES | outcome | activity change, negative = inhibition |
| --- | --- | --- |
| Cc1cc(N2CCN(c3nc4ccccc4s3)CC2)n2ncnc2n1 | inactive | – |
| O=C(c1ccccc1)N1CCC(c2nc(-c3ccc(S(=O)(=O)NCC4CCCO4)cc3)no2)CC1 (stereo not given) | inactive | – |
| Cc1sc2ncnc(N3CCN(S(=O)(=O)c4ccc(Br)cc4)CC3)c2c1C | inactive | – |
| O=C(COc1ccc(-n2cnnn2)cc1)Nc1ccc(F)c(F)c1 | inactive | – |
| CCCCOCCCNc1ncnc2c1[nH]c1ccccc12 | inactive | – |
| O=C(c1cccc(S(=O)(=O)N2CCN(c3ccccc3)CC2)c1)N1CCCC(C(F)(F)F)C1 (stereo not given) | inactive | – |
| COc1ccc(S(=O)(=O)NNC(=O)C2Cc3c(ccc4ccccc34)O2)cc1 (stereo not given) | inactive | – |
| COc1ccc(-c2cn3c(C)c(C(=O)Nc4cccc(NC(C)=O)c4)sc3n2)cc1 | inactive | – |
| Cn1c(=O)c2c(nc(NCCc3ccccc3)n2Cc2ccccc2)n(C)c1=O | inactive | – |
| CC(C)CNS(=O)(=O)c1ccc(CCC(=O)N2CCN(Cc3ccc4c(c3)OCO4)CC2)cc1 | inactive | – |
| CCn1c(/C=C/N(C)c2ccccc2)[n+](CC)c2ccc(Cl)cc21 | inactive | – |
| Cc1cc(C(=O)NC2CCCc3c2cnn3-c2ccc(C(C)(C)C)cc2)nn1C (stereo not given) | inactive | – |
| CC1(C(=O)NCc2ccc3c(c2)OCO3)CCN1Cc1csc2ccccc12 (stereo not given) | inactive | – |
| O=C(Nc1cc2c3c(c1)CC(=O)N3CCC2)c1ccc(Cl)cc1 | inactive | – |
| C=CC[n+]1c(-c2ccc(C)cc2)csc1NNC(=O)Nc1ccccc1 | inactive | – |
| Cc1oc(-c2ccc(Cl)cc2)nc1CN1CCCC(C(=O)NCc2cccnc2)C1 (stereo not given) | inactive | – |
| CCN(C1CCCCC1)S(=O)(=O)c1ccc(S(=O)(=O)NCc2ccncc2)cc1 | inactive | – |
| COc1ccc(/C=C/c2cc(-c3ccc(C)cc3)o[n+]2C)cc1 | inactive | – |
| COC(=O)c1ccc(C(=O)NC2CCCc3c2cnn3-c2ccc(C)c(C)c2)cc1 (stereo not given) | inactive | – |
| CCOC(=O)[C@]12CCC=C1N(Cc1ccc3c(c1)OCO3)C(=O)[C@H](CC(=O)NCC13CC4CC(CC(C4)C1)C3)C2 | inactive | – |
